Compounds with a hit are over-represented: about 5.6% of the library has one in this group of screens.
H9c2 protect: protects H9c2 cardiomyocytes from peroxide injury | H2O2 injury protection, ATPLite, 2 h | protection from H2O2 cell death, % at 20 µM | actives 0.63% (n = 360,000) | AID 588492;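 active = compounds giving at least 50% protection of heart cells from peroxide-induced death in the single-dose screen, raw or plate-pattern-corrected value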;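 also: 0% = DMSO wells with peroxide and 100% = DMSO wells without peroxide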
PfGluPho inh: PfG6PD (Plasmodium falciparum) enzyme inhibition; actives 0.78% (n = 350,000); inhibition, % at 20 µM; PfGluPho enzyme, NADPH resazurin-diaphorase fluorescence;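 active = inhibition reaching at least a set limit at 20 µM in the primary screen, cut at about 59% in these data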;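 also: 0% = DMSO wells with substrate and 100% = DMSO wells lacking glucose-6-phosphate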
ALR inh: blocks human ALR sulfhydryl oxidase activity; P55789; purified ALR, DTT oxidation, H2O2 HRP-luminol luminescence; actives 3.8% (n = 290,000); AID 485317; inhibition, % (concentration not given with the values);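 active = mean replicate inhibition above about 79%, with every replicate also reaching it, limit read from the data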
Target sequence (P55789 whole entry, looked up): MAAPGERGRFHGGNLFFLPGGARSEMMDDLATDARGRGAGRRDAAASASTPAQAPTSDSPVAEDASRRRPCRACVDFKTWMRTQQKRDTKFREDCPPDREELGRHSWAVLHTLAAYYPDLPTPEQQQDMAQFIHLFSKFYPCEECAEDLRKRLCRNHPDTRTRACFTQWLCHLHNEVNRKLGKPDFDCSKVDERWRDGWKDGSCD
PHOSPHO1 inh: inhibitors of human PHOSPHO1 phosphatase | inhibition, % at 13.3 µM | actives 1.1% (n = 290,000) | Q8TCT1 | recombinant PHOSPHO1, absorbance phosphatase assay; in the data active = inhibition above about 60%
Target sequence (Q8TCT1 whole entry, looked up): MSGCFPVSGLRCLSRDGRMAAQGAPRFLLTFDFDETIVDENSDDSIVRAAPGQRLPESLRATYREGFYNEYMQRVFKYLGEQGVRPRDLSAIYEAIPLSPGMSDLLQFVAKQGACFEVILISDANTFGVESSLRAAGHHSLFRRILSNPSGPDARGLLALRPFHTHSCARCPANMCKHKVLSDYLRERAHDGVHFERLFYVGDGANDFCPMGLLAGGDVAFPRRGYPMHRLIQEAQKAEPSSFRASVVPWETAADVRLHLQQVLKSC
M18AAP inhibitor: PfM18AAP enzyme inhibition; actives 1.2% (n = 290,000); recombinant PfM18AAP, H-Glu-NHMec fluorogenic cleavage; AID 1822; inhibition, % at 7.35 µM;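 active = inhibition above the campaign mean inhibition over all tested compounds plus 3 SD, cut at about 28% in these data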;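 also: 0% = plate median of test compound wells and 100% = 2 mM ZnCl2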
Active calls of the source: *; x = no result given.

SMILES	H9c2 protect	PfGluPho inh	ALR inh	PHOSPHO1 inh	M18AAP inhibitor
COc1cc(OC)c(/C=N/n2c(C3CCCCC3)n[nH]c2=S)c(OC)c1	8	42	x	23	23
CC(=O)OCC1(C)CN(c2ccccc2)N(C(C)=O)C1=O (stereo unspecified)	5	47	57	-23	5
COc1cc(C(=O)NCCCc2nc3ccccc3n2Cc2cc(C)ccc2C)cc(OC)c1OC	9	14	-11	-6	-10
CCOC(=O)C(=O)N(C)c1c(CC)nc2c(OCc3ccccc3)cccn12	-2	x	x	x	x
CCOC(=O)Cc1csc(NC(=O)Cc2ccc(Br)cc2)n1	-11	-1	-4	20	-6
O=C(CSc1nnc(NC(=O)C2CC2)s1)Nc1ccccc1Cl	-4	-31	-5	37	0
O=C(Nc1c(C(=O)O)[nH]c2ccccc12)NC1CCCCC1	-5	-2	98*	40	-4
C/C(=N\Nc1ncc(Br)cn1)c1cccc([N+](=O)[O-])c1	0	21	-4	14	2
CC(=O)Oc1ccc(/C=N/NC(=O)C2CCCN2S(=O)(=O)c2ccc(Cl)cc2)cc1 (stereo unspecified)	7	-2	100*	73*	-10
CCc1ccc(OCc2n[nH]c(=S)n2Cc2ccccc2)cc1	-6	-1	12	90*	0
O=C1C(=Cc2cn(-c3ccccc3)nc2-c2ccc(OCc3ccc(Cl)cc3)cc2)SC(=S)N1CCS(=O)(=O)O	0	x	x	x	x
COc1ccc(OC)c(S(=O)(=O)Nc2cccc3c(O)cccc23)c1	-9	23	87*	x	x
COCCNC(=O)c1onc(CSc2cc(C)cc(C)c2)c1C(=O)O	-5	-1	42	46	6
CCN(CCNC(=O)C1CCN(Cc2nc(-c3ccc(Cl)cc3)oc2C)CC1)c1ccccc1	-7	3	98*	14	-9
COc1ccc(CN2CCC(C)(Oc3ccc(C(C)=O)cc3)C2)c2ccccc12 (stereo unspecified)	-12	x	x	x	x
COc1ccc(-c2c(NC(=O)c3ccco3)oc3c(C)cccc3c2=O)cc1	7	-2	0	18	2
S=c1[nH]nc(-c2cccnc2)o1	6	-2	65	90*	3
CS(=O)(=O)N1CCC(C(=O)NCc2ccc3c(c2)OCO3)CC1	4	-14	9	30	2
COC(CN1CCc2c(C)nc3c(C#N)cnn3c21)OC	0	0	-2	24	1
CN(C)c1ccc(NC(=O)CN2CCN(CC(=O)Nc3ccc(F)cc3)CC2)cc1	-6	-5	99*	-3	6
CCn1c(=O)n(CC)c2cc(N3CCCC3)c(NC(=O)c3ccccc3)cc21	14	45	97*	4	14
Cc1cc(C(=O)COC(=O)c2cc(O)c3ccccc3c2O)c(C)n1CC1CCCO1 (stereo unspecified)	-20	78*	x	-11	8
Cc1cc(NCc2ccccn2)nc2ccccc12	-2	17	84*	-3	3
Cc1ccccc1NC(=O)Nc1cccs1	-25	32	65	16	15
Cn1nnnc1SCc1csc(C2C(C#N)=C(N)OC3=C2C(=O)CCC3)c1 (stereo unspecified)	4	-12	8	-10	9
SMILES	H9c2 protect	PfGluPho inh	ALR inh	PHOSPHO1 inh	M18AAP inhibitor
CCn1c(C)c(Br)c(=O)c(C(=O)OC)c1-c1ccc(Cl)cc1	-1	-11	-2	x	-16
COc1ccc(N2CCN(C(=O)Nc3ccccc3Cl)CC2)cc1	7	-22	87*	28	0
CC1=C(C#N)C(=O)NC1(C)O (stereo unspecified)	-2	4	x	x	x
CC1(C)Cc2c(C#N)c(N)sc(=S)c2CO1	2	37	-3	80*	14
CCC(C)Nc1nc2c(c(=O)n(C)c(=O)n2C)n1Cc1ccc(F)cc1 (stereo unspecified)	13	-4	90*	-10	-3
Cc1ccc2c(=O)n3c(nc2c1)C(Cc1ccccc1)NC(=O)c1ccc(Cl)cc1-3 (stereo unspecified)	x	x	7	x	x
CCCCn1c(SCN2C(=O)c3ccccc3C2=O)nc2cc(S(N)(=O)=O)ccc21	1	14	x	90*	3
N#CCCN(CCC#N)C(=O)C1c2ccccc2Oc2ccccc21	-2	9	-2	14	7
Cc1cc(-c2ccc(/C=N/n3cnnc3)o2)ccc1Cl	0	7	0	-17	16
O=C(O)CSc1ncccn1	10	8	-5	8	-2
CC1=C(C(=O)OC2CCCCCCC2)C(c2ccc(O)cc2)NC(=O)N1 (stereo unspecified)	-7	-6	5	-3	-4
Cc1cc(C)cc(C(O)c2ncc(-c3cccc(C(F)(F)F)c3)[nH]2)c1 (stereo unspecified)	-11	x	x	x	x
Cc1[nH]c2ccc(C(=O)NCCN3CCOCC3)cc2c1C	4	-3	7	26	27
CCOc1ccc(CC(=O)Nc2c(C(N)=O)oc3ccc(Br)cc23)cc1OCC	78*	-2	x	0	-5
O=C(CCCn1c(=S)[nH]c2ccc(Br)cc2c1=O)N1CCN(c2ccccn2)CC1	12	-8	92*	-96	2
COc1ccccc1CNC(=O)C(=O)c1cn(CC(=O)N2CCCC2)c2ccccc12	-2	-16	1	62*	9
Cc1cc(=O)oc2cc(NC(=O)c3ccccc3Cl)ccc12	-2	2	-1	32	0
CCOCCCNCC(=O)Nc1ccccc1N1CCOCC1	1	-9	97*	3	-2
CCCN(CCC)CCCNS(=O)(=O)c1ccc2c(c1)oc(=O)n2C	-6	-20	-2	62*	0
Cn1nnnc1SCc1ccc(C(=O)Nc2nccs2)cc1	-5	8	99*	-3	3
Clc1ccc(-c2nc(C3CCCCC3)no2)cc1	-6	5	2	42	-2
CS(=O)(=O)Cc1ccc(C(=O)NC2CCCc3ccccc32)cc1 (stereo unspecified)	-4	6	x	-12	0
COc1ccc(C)cc1NC(=O)c1ccccc1N(C)S(=O)(=O)c1ccccc1	0	-11	-1	4	5
Cc1ccc(Nc2cc(C)nc(-c3ccccc3O)n2)cc1	-17	28	1	-2	-11
CCCNC(=O)C1(C)CCCN(C(=O)c2c(F)ccc(C)c2F)C1 (stereo unspecified)	6	x	x	x	x
SMILES	H9c2 protect	PfGluPho inh	ALR inh	PHOSPHO1 inh	M18AAP inhibitor
COc1ccc(N2C(=O)CSC23CCCCC3)cc1	-6	5	98*	11	-7
C(=C1/CCCC2=C1Nc1ncnn1C2c1ccccc1)/c1ccccc1 (stereo unspecified)	x	x	91*	27	-3
O=C(N1CCOCC1)N1CCN(c2ccccc2)CC1	-3	-9	54	8	0
CCc1ccccc1Nc1nc(N)nc(CSCC(=O)c2cc(C)n(C)c2C)n1	12	15	98*	-16	18
CCOC(=O)c1c(NC(=O)COC(=O)CCS(=O)(=O)c2ccc(C)cc2)sc(C)c1C	-7	18	94*	8	7
O=C(N/C(=C\c1ccc(Br)cc1)C(=O)N1CCCC1)c1ccccc1F	-2	-1	x	20	-16
Cc1sc2nc(CC(=O)N3CCCC3)[nH]c(=O)c2c1C	20	38	-12	24	9
CCN(CC)C(=O)C1CCCN(C(=O)c2oc3ccc(C)cc3c2C)C1 (stereo unspecified)	4	6	1	5	1
